From PubChem BioAssay (NCATS) come the findings set out here.

Inconclusive results are not listed. Activity calls are given as the source filed them. The call rests on the fitted dose curve.

Assay [1] can be described thus: Primary qHTS for inhibitors of SARS-S pseudo-typed particle cell entry (AID 1479145). Further: nearly all actives have a fitted effect of over 45% in size. Further: potency means the concentration at half of the fitted maximal effect.
A short description of assay [2]: Primary qHTS for Huh7 cytotoxicity: counterscreen for inhibitors of MERS-S pseudotyped particle cell entry (AID 1479147). Background: qHTS replaces the single test concentration by a dilution series.
Assay [3] can be described thus: Primary qHTS for inhibitors of MERS-S pseudo-typed particle cell entry (AID 1479149). Further: nearly all actives have a fitted effect of over 60% in size. Further: potency means the concentration at half of the fitted maximal effect.
Assay [4] in a line: Primary qHTS for Vero E6 cytotoxicity: counterscreen for inhibitors of SARS-S pseudo-typed particle cell entry (AID 1479150).

Turning to `CCOC(=O)[C@H](CCc1ccccc1)N[C@@H](C)C(=O)N1[C@H](C(=O)O)C[C@@H]2CCC[C@@H]21`, the Potency result in assay [1], in assay [2], in assay [3] and in assay [4] was “inactive” each time.

Regarding `CCCc1cc(=O)[nH]c(=S)[nH]1`, the Potency result in assay [1], in assay [2], in assay [3] and in assay [4] was “inactive” in each case.

Regarding `CC(=O)SC[C@@H](C)C(=O)N1CCC[C@H]1C(=O)N[C@@H](Cc1ccccc1)C(=O)O`, the Potency entry in assay [1], in assay [2], in assay [3] and in assay [4] was “inactive” in each case.

Take `CC(C)NCC(O)COc1cccc2[nH]ccc12` (stereo unspecified): the Potency entry in assay [1], in assay [2], in assay [3] and in assay [4] was “inactive” throughout.

Turning to `Cc1ncc([N+](=O)[O-])n1CCO`, the Potency entry in assay [1], in assay [2], in assay [3] and in assay [4] was “inactive” each time.

`CC1=C(C(=O)O)N2C(=O)[C@@H](NC(=O)[C@H](N)c3ccc(O)cc3)[C@H]2SC1`: the Potency entry in assay [1], in assay [2], in assay [3] and in assay [4] was “inactive” each time.

As to `O=NN(CCCl)C(=O)NCCCl`, the Potency result in assay [1], in assay [2], in assay [3] and in assay [4] was “inactive” in each case.

For `CC(C)(C)C(=O)OCOP(=O)(COCCn1cnc2c(N)ncnc21)OCOC(=O)C(C)(C)C`, the Potency entry in assay [1], in assay [2], in assay [3] and in assay [4] was “inactive” in each case.

In the case of `Cc1cccc(C)c1OCC(C)N` (stereo unspecified), the Potency entry in assay [1], in assay [2], in assay [3] and in assay [4] was “inactive” throughout.

In the case of `Nc1nc(F)nc2c1ncn2[C@@H]1O[C@H](CO)[C@@H](O)[C@@H]1O`, the Potency entry in assay [1], in assay [2], in assay [3] and in assay [4] was “inactive” throughout.

Take `CC1(C)O[C@@H]2[C@@H](CO[C@@]3(COS(N)(=O)=O)OC(C)(C)O[C@@H]23)O1`: the Potency entry in assay [1], in assay [2], in assay [3] and in assay [4] was “inactive” throughout.

Turning to `CCOc1ccc2ccccc2c1C(=O)N[C@@H]1C(=O)N2[C@@H]1SC(C)(C)[C@@H]2C(=O)O`, the Potency entry in assay [1], in assay [2], in assay [3] and in assay [4] was “inactive” each time.

As to `CC(C)NCC(O)c1ccc(O)c(O)c1` (stereo unspecified), the Potency entry in assay [1], in assay [2], in assay [3] and in assay [4] was “inactive” in each case.

As to `O=C1NC(=O)C(c2ccccc2)(c2ccccc2)N1`, the Potency entry in assay [1], in assay [2], in assay [3] and in assay [4] was “inactive” each time.

Turning to `COc1ccccc1OCC(O)COC(N)=O` (stereo unspecified), the Potency entry in assay [1], in assay [2], in assay [3] and in assay [4] was “inactive” throughout.

On to `CC[C@@H]([C@H](C)O)n1ncn(-c2ccc(N3CCN(c4ccc(OC[C@@H]5CO[C@@](Cn6cncn6)(c6ccc(F)cc6F)C5)cc4)CC3)cc2)c1=O`, for which the Potency is 14.1 µM (active) in assay [1] and 12.6 µM (active) in assay [3]. For the same compound, the Potency entry in assay [2] and in assay [4] was “inactive” each time.

As to `CCC1(c2ccccc2)C(=O)NCNC1=O`, the Potency result in assay [1], in assay [2], in assay [3] and in assay [4] was “inactive” each time.

On to `CN(C)/N=N/c1nc[nH]c1C(N)=O`, for which the Potency result in assay [1], in assay [2], in assay [3] and in assay [4] was “inactive” each time.

As to `N[C@@H]1CONC1=O`, the Potency result in assay [1], in assay [2], in assay [3] and in assay [4] was “inactive” in each case.

For `COC(c1ccccc1)(c1ccccc1)[C@H](Oc1nc(C)cc(C)n1)C(=O)O`, the Potency result in assay [1], in assay [2], in assay [3] and in assay [4] was “inactive” in each case.

For the compound `CN(N=O)C(=O)N[C@@H]1[C@@H](O)[C@H](O)[C@@H](CO)O[C@@H]1O`, the Potency entry in assay [1], in assay [2], in assay [3] and in assay [4] was “inactive” throughout.

Take `Cc1onc(-c2c(Cl)cccc2Cl)c1C(=O)N[C@@H]1C(=O)N2[C@@H]1SC(C)(C)[C@@H]2C(=O)O`: the Potency entry in assay [1], in assay [2], in assay [3] and in assay [4] was “inactive” in each case.

For the compound `CCCCC1=NC2(CCCC2)C(=O)N1Cc1ccc(-c2ccccc2-c2nn[nH]n2)cc1`, the Potency result in assay [1], in assay [2], in assay [3] and in assay [4] was “inactive” each time.

For the compound `CC(=O)Nc1nnc(S(N)(=O)=O)s1`, the Potency result in assay [1], in assay [2], in assay [3] and in assay [4] was “inactive” in each case.

Consider `CN/C(=C\[N+](=O)[O-])NCCSCc1ccc(CN(C)C)o1`, for which the Potency entry in assay [1], in assay [2], in assay [3] and in assay [4] was “inactive” in each case.

In the case of `CCCN[C@H]1CCc2nc(N)sc2C1`, the Potency result in assay [1], in assay [2], in assay [3] and in assay [4] was “inactive” throughout.

As for `CC[C@@]1(c2ccccc2)NC(=O)N(C)C1=O`, the Potency entry in assay [1], in assay [2], in assay [3] and in assay [4] was “inactive” throughout.

For `O[C@@H]1CO[C@H]2[C@@H]1OC[C@@H]2O`, the Potency result in assay [1], in assay [2], in assay [3] and in assay [4] was “inactive” each time.

Consider `CCCCN1C[C@H](O)[C@@H](O)[C@H](O)[C@H]1CO`, for which the Potency result in assay [1], in assay [2], in assay [3] and in assay [4] was “inactive” in each case.

In the case of `C[C@@H](c1ncncc1F)C(O)(Cn1cncn1)c1ccc(F)cc1F` (stereo partly specified), the Potency entry in assay [1], in assay [2], in assay [3] and in assay [4] was “inactive” each time.

Consider `CN(CCOc1ccc(CC2SC(=O)NC2=O)cc1)c1ccccn1` (stereo unspecified), for which the Potency result in assay [1], in assay [2], in assay [3] and in assay [4] was “inactive” throughout.

Turning to `Cc1ccc(S(=O)(=O)NC(=O)NN2CC3CCCC3C2)cc1` (stereo unspecified), the Potency result in assay [1], in assay [2], in assay [3] and in assay [4] was “inactive” throughout.

On to `c1cnc2cc3c(cc2n1)C1CNCC3C1`, for which the Potency entry in assay [1], in assay [2], in assay [3] and in assay [4] was “inactive” each time.

As for `CC(C)(C)NC(=O)[C@@H]1CN(Cc2cccnc2)CCN1C[C@@H](O)C[C@@H](Cc1ccccc1)C(=O)N[C@H]1c2ccccc2C[C@H]1O`, the Potency entry in assay [1], in assay [2], in assay [3] and in assay [4] was “inactive” in each case.
